Laboratory results published in the supplement of paper PMC6089552.
Screen size: about 3,200 compounds; about 300 (9.4%) showed activity. Shown is part of a subset that was picked to be rich in actives.

Test system: A673/TR/shEF
Experiment: cell viability (LOESS-normalised, relative to median of negative controls) (log2 ratio); higher = more viable cells (less compound effect), active = hit call of the paper (over 3 MAD below the median)
Settings: treatment time: 72 h
Procedure, shortened: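 Viability of A673/TR/shEF Ewing sarcoma cells was determined by CellTiter-Glo luminescence. The cells, at 1,500 per well in 384-well plates, were grown with or without doxycycline from 24 h before compound addition to switch on EWS-FLI1 shRNA knockdown, then exposed for three days to library compounds at two or more concentrations or to DMSO controls. Signals were LOESS-corrected plate by plate, normalised to the negative-control median and log2-transformed.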

[1] = 0.25 µM, library screen: screen1, EWS-FLI1 expression: high (no doxycycline)
[2] = 0.25 µM, library screen: screen1, EWS-FLI1 expression: low (doxycycline-induced shRNA knockdown)
[3] = 2.5 µM, library screen: screen1, EWS-FLI1 expression: high (no doxycycline)
[4] = 2.5 µM, library screen: screen1, EWS-FLI1 expression: low (doxycycline-induced shRNA knockdown)
[5] = 0.25 µM, library screen: screen2, EWS-FLI1 expression: high (no doxycycline)
[6] = 0.25 µM, library screen: screen2, EWS-FLI1 expression: low (doxycycline-induced shRNA knockdown)
[7] = 2.5 µM, library screen: screen2, EWS-FLI1 expression: high (no doxycycline)
[8] = 2.5 µM, library screen: screen2, EWS-FLI1 expression: low (doxycycline-induced shRNA knockdown)

Measured: cell viability (log2)

O=c1cc([C@H]2Oc3cc(O)cc(O)c3C[C@H]2O)cc2c([C@H]3Oc4cc(O)cc(O)c4C[C@H]3O)cc(O)c(O)c2c1O
inactive: [1] 0.0869 | [2] 0.0834 | [3] 0.134 | [4] 0.162

C[n+]1cc2c3c(ccc2c2ccc4cc5c(cc4c21)OCO5)OCO3
active: [3] -0.232 | [7] -0.101 | 25 µM, library screen: screen2, EWS-FLI1 expression: high (no doxycycline) -4.23 | 25 µM, library screen: screen2, EWS-FLI1 expression: low (doxycycline-induced shRNA knockdown) -4.28
inactive: 0.025 µM, library screen: screen2, EWS-FLI1 expression: high (no doxycycline) 0.0722 | 0.025 µM, library screen: screen2, EWS-FLI1 expression: low (doxycycline-induced shRNA knockdown) 0.0049 | [1] 0.0872 | [2] 0.0117 | [5] 0.116 | [6] 0.0651 | [4] -0.0123 | [8] -0.0563

COc1ccc(C(=O)C=Cc2ccccc2)cc1
inactive: [1] 0.0817 | [2] 0.0563 | [3] 0.0612 | [4] 0.0356

CC(C)=CC1C(CO)C1(C)C (stereo unspecified)
inactive: [1] 0.105 | [2] 0.00359 | [3] 0.117 | [4] 0.123

CCOC(=O)c1sc(C)c2c(=O)n(C3CCCCC3)cnc12
inactive: [1] 0.0769 | [2] 0.0757 | [3] 0.067 | [4] -0.0142

Cc1ccc(S(=O)(=O)/C=C/C#N)cc1
active: [3] -0.841 | [7] -0.102 | 25 µM, library screen: screen1, EWS-FLI1 expression: high (no doxycycline) -3.58 | 25 µM, library screen: screen1, EWS-FLI1 expression: low (doxycycline-induced shRNA knockdown) -2.12
inactive: 0.025 µM, library screen: screen1, EWS-FLI1 expression: high (no doxycycline) 0.231 | 0.025 µM, library screen: screen1, EWS-FLI1 expression: low (doxycycline-induced shRNA knockdown) -0.0315 | [1] 0.131 | [2] 0.0518 | [5] 0.14 | [6] -0.0223 | [4] -0.123 | [8] 0.0315

CC(C)(C)c1ccc(S(=O)(=O)/C=C/C#N)cc1
active: [7] -0.121
inactive: [5] 0.205 | [6] 0.163 | [8] 0.0273

C[C@@H](Oc1ccccc1)C(=O)N[C@@H]1C(=O)N2[C@@H]1SC(C)(C)[C@@H]2C(=O)O
inactive: [1] 0.0816 | [2] 0.0301 | [3] 0.188 | [4] 0.189

CC1=C[C@@H]2[C@@H](CC1)[C@](C)(O)CC[C@H]2C(C)C
inactive: [1] 0.0888 | [2] 0.0211 | [3] 0.101 | [4] 0.102

C=C1C2CC[C@@]3(C)[C@H](c4ccoc4)OC(=O)C[C@]13O[C@H]1C[C@H](OC(C)=O)C(C)(C)[C@H](CC(=O)OC)[C@@]21C
inactive: [1] 0.122 | [2] 0.0225 | [3] 0.146 | [4] 0.192

Cc1onc(-c2c(Cl)cccc2Cl)c1C(=O)Nc1ccc(Br)cc1F
inactive: [1] 0.112 | [2] 0.103 | [3] 0.116 | [4] 0.0234

O=C(/C=C/c1ccc(O)c(O)c1)OCCc1ccccc1
active: [7] -0.129
inactive: [5] 0.197 | [6] 0.0712 | [8] 0.0968

O=C(/C=C/c1ccc(O)c(O)c1)O[C@H](Cc1ccc(O)c(O)c1)C(=O)O
inactive: [1] 0.0508 | [2] 0.0752 | [3] 0.0833 | [4] 0.158

O=C(O)/C=C/c1ccc(O)c(O)c1
inactive: [1] 0.082 | [2] -0.0191 | [5] 0.181 | [6] 0.126 | [3] 0.109 | [4] 0.0871 | [7] 0.0522 | [8] 0.0284

N[C@@H](CSCSC[C@H](N)C(=O)O)C(=O)O
inactive: [1] 0.0746 | [2] 0.0305 | [3] 0.129 | [4] 0.147

N#Cc1c(-c2ccc(Br)cc2)cc(-c2ccc3c(c2)OCO3)c(C#N)c1N
inactive: [1] 0.0622 | [2] 0.109 | [3] 0.154 | [4] 0.0524

CCCc1occc(=O)c1C=CO
inactive: [1] -0.0143 | [2] 0.0143 | [3] 0.203 | [4] 0.0516

Nc1ccc(S(=O)(=O)Nc2ccnn2-c2ccccc2)cc1
inactive: [1] 0.0545 | [2] -0.0171 | [5] 0.053 | [6] 0.048 | [3] 0.14 | [4] 0.0403
active: [7] -0.179 | [8] -0.12

Nc1ccc(S(=O)(=O)Nc2ccccn2)cc1
inactive: [1] 0.0477 | [2] 0.097 | [3] 0.18 | [4] 0.163

Nc1ccc(S(=O)(=O)Nc2ncccn2)cc1
inactive: 0.103 µM, library screen: screen3, EWS-FLI1 expression: high (no doxycycline) 0.169 | 0.103 µM, library screen: screen3, EWS-FLI1 expression: low (doxycycline-induced shRNA knockdown) 0.0541 | [1] 0.0966 | [2] 0.142 | 0.308 µM, library screen: screen3, EWS-FLI1 expression: high (no doxycycline) 0.163 | 0.308 µM, library screen: screen3, EWS-FLI1 expression: low (doxycycline-induced shRNA knockdown) 0.0301 | 0.926 µM, library screen: screen3, EWS-FLI1 expression: high (no doxycycline) 0.117 | 0.926 µM, library screen: screen3, EWS-FLI1 expression: low (doxycycline-induced shRNA knockdown) 0.108 | [3] 0.146 | [4] 0.202 | 2.8 µM, library screen: screen3, EWS-FLI1 expression: high (no doxycycline) 0.14 | 2.8 µM, library screen: screen3, EWS-FLI1 expression: low (doxycycline-induced shRNA knockdown) 0.0823 | 8.3 µM, library screen: screen3, EWS-FLI1 expression: high (no doxycycline) 0.0532 | 8.3 µM, library screen: screen3, EWS-FLI1 expression: low (doxycycline-induced shRNA knockdown) 0.0153 | 25 µM, library screen: screen3, EWS-FLI1 expression: high (no doxycycline) 0.0911 | 25 µM, library screen: screen3, EWS-FLI1 expression: low (doxycycline-induced shRNA knockdown) 0.15

COC(=O)C[C@H]1C(C)(C)C(=O)[C@@H]2CC3C4=CC(=O)O[C@@H](c5ccoc5)[C@]4(C)CC[C@@H]3[C@@]1(C)C2=O (stereo partly specified)
inactive: [1] 0.00456 | [2] 0.0839 | [3] 0.0543 | [4] 0.0477

COc1ccc2c(c1)O[C@@H]1c3ccc(OC)cc3OC[C@H]21
inactive: [1] 0.0429 | [2] 0.176 | [3] 0.0512 | [4] 0.136

C[C@]12CC[C@H](O)C[C@H]1C[C@@H]1OC13C2[C@H](O)C(=O)[C@]1(C)[C@@H](C2=CC(=O)OC2)CC[C@]31O (stereo partly specified)
inactive: [1] 0.026 | [2] -0.0692 | [3] 0.111 | [4] -0.106

C[C@H]1O[C@@H](O[C@H]2[C@@H](O)C[C@H](O[C@H]3[C@@H](O)C[C@H](O[C@H]4CC[C@@]5(C)[C@H](CC[C@@H]6[C@@H]5C[C@@H](O)[C@]5(C)[C@@H](C7=CC(=O)OC7)CC[C@]65O)C4)O[C@@H]3C)O[C@@H]2C)C[C@H](O)[C@@H]1O
active: [3] -2.32 | [4] -1.91
inactive: [1] -0.0229 | [2] -0.153

C[C@H]1O[C@@H](O[C@H]2[C@@H](O)C[C@H](O[C@H]3[C@@H](O)C[C@H](O[C@H]4CC[C@@]5(C)[C@H](CC[C@@H]6[C@@H]5CC[C@]5(C)[C@@H](C7=CC(=O)OC7)CC[C@]65O)C4)O[C@@H]3C)O[C@@H]2C)C[C@H](O)[C@@H]1O
active: [1] -2.45 | [2] -2.04 | [3] -3.94 | [4] -4.23
